# From PubChem BioAssay
# Rtt109 Vps75: inhibitors of Candida albicans Rtt109/Vps75 histone acetyltransferase; Q5AAJ8; purified Rtt109/Vps75, ThioGlo CoA-SH fluorescence, 4 h; inhibition, % at 34.9 µM; 330,000 compounds, 0.16% hits; AID 540336;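 active = inhibition of at least 50% in every replicate; inconclusive = best replicate reaches 50% inhibition but some replicates fall short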
# ALR H2O2 inh: blocks human ALR sulfhydryl oxidase activity. P55789. AID 485317. 290,000 compounds, 3.8% hits. purified ALR, DTT oxidation, H2O2 HRP-luminol luminescence. inhibition, % (concentration not given with the values);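 active = mean replicate inhibition above about 79%, with every replicate also reaching it, limit read from the data; inconclusive = only one of the two criteria met; inactive = mean below limit and not every replicate reaching it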
# GRK2 aptamer HTS: inhibitors of human GRK2 displacing RNA aptamer; P25098; bead flow cytometry, FAM-aptamer displacement from GRK2; inhibition of aptamer binding, % at 10 µM; 330,000 compounds, 0.59% hits; AID 488847;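 active = inhibition of aptamer binding above 40%, roughly 3 SD of noise, on plates passing a quality check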;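 also: median bead fluorescence of bound FAM aptamer so fluorescent compounds give negative values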
# Target sequence (P25098 whole entry, looked up): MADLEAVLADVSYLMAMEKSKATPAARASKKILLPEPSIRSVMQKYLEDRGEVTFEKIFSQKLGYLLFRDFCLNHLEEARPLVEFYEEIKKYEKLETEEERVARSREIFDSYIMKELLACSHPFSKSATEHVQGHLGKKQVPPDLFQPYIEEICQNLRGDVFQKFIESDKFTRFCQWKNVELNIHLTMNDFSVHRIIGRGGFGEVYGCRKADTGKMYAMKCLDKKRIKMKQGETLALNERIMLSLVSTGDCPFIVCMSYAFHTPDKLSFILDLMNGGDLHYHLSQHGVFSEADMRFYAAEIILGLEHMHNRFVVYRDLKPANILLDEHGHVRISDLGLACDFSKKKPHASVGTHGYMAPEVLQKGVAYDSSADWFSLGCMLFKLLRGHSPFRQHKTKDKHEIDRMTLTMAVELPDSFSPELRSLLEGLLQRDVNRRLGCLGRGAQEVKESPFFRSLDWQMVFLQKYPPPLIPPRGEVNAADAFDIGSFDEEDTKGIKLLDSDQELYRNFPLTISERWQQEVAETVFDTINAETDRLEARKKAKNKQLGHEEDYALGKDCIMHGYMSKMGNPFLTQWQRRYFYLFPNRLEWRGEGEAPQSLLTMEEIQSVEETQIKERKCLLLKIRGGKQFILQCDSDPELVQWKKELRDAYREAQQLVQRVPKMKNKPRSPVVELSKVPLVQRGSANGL
# Efflux pump mplx: blocks antifungal efflux pumps in multiplex yeast assay | inhibition, % at 10 µM | 330,000 compounds, 0.44% hits | AID 485275 | S. cerevisiae Candida pump triplex, Nile Red efflux;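 active = plate passing quality check with inhibition over a set limit, or well fluorescence over plate mean plus 4 SD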;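 also: Nile Red retained in pooled yeast measured as flow cytometry median fluorescence; 0% = buffer negative control and 100% = Enniatin B positive control; higher means more Nile Red kept so more efflux inhibition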
# HDAC3 inhib: human HDAC3 inhibition. O15379. recombinant HDAC3, fluorogenic peptide/trypsin coupled, fluorescence. inhibition, % at 8.3 µM. 320,000 compounds, 0.15% hits. AID 2718; in the data active = inhibition above about 26%, passing the limit was not always enough; inconclusive = no clear call, values can overlap the other calls
# Rce1 inh: blocks yeast Ras-converting enzyme; yeast membranes, quenched prenylated peptide cleavage fluorescence; calls only; AID 2563; 290,000 compounds, 0.27% hits; Q03530;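 active = fall in fluorescence gain of 50% or more versus controls, with final raw signal at or below 3038400; inconclusive = same 50% fall but final raw signal above 3038400; inactive = fall in fluorescence gain under 50%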;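 also: plate controls were neutral control wells for no effect and wells lacking membranes for full effect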
# Yeast cmpd fluor: compound fluorescence in yeast efflux pump counter-screen. S. cerevisiae AD/pABC3, flow cytometry. shares compounds with Efflux pump mplx. 1,700 compounds, 4% hits. fluorescence ratio to DMSO, % at 10 µM;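 active = fluorescence ratio to DMSO above its plate's cutoff, the plate mean ratio plus 5 SD, cut at about 210% in these data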;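 also: unstained yeast with no Nile Red so the signal is compound autofluorescence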
# CaMdr1 efflux inh: Candida Mdr1 efflux pump inhibition. shares compounds with Efflux pump mplx. S. cerevisiae AD/CaMDR1, Nile Red efflux, flow cytometry. inhibition, % at 10 µM. 1,700 compounds, 1% hits. AID 588518; in the data active = inhibition above about 26%;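 also: 0% = DMSO vehicle and 100% = reference inhibitor; higher means more Nile Red retained so more efflux inhibition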
# CaCdr2 efflux inh: inhibitors of Candida albicans Cdr2 efflux pump; AID 588520; Nile Red retention ratio vs DMSO, % at 10 µM; shares compounds with Efflux pump mplx; 1,700 compounds, 4% hits; S. cerevisiae AD/CaCDR2, Nile Red retention, flow cytometry; in the data active = Nile Red retention ratio vs DMSO above about 190%;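 also: higher ratio means more blocking of Cdr2 efflux of the dye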
# Cdr1 pump inh: Candida Cdr1 efflux pump inhibition; shares compounds with Efflux pump mplx; S. cerevisiae AD/CaCDR1, Nile Red efflux, flow cytometry; inhibition, % at 10 µM; 1,700 compounds, 1% hits;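 active = inhibition above the screen-wide mean plus twice its standard deviation, cut at about 32% in these data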
# Numbers without * were called inactive; i = inactive; ? = inconclusive; · = not tested or not shown; + = active, no number. Sampled rows, rich in hits. Any-hit rate of the full collection: about 4.5%.
SMILES,Rtt109 Vps75,ALR H2O2 inh,GRK2 aptamer HTS,Efflux pump mplx,HDAC3 inhib,Rce1 inh,Yeast cmpd fluor,CaMdr1 efflux inh,CaCdr2 efflux inh,Cdr1 pump inh
O=C(O)c1cc(NS(=O)(=O)c2ccc(N3CCCCC3)c([N+](=O)[O-])c2)cc(C(=O)O)c1,8,2,1,11*,6,i,103,0,107,0
COc1cccc(NC(=O)CN(C)S(=O)(=O)c2ccc3[nH]c(=O)oc3c2)c1,1,-5,3,0,2,i,·,·,·,·
CCCC(NC(=S)NCC1CCCO1)C12CC3CC(CC(C3)C1)C2 (centres undefined),-6,-3,6,0,5,i,·,·,·,·
Cc1ccc2c(c1)c1c3n2CCCNC3CCC1 (centres undefined),3,-8,0,0,5,i,·,·,·,·
O=C(c1cccs1)N1CCN=C1SCc1ccccc1F,-3,-13,0,0,1,i,·,·,·,·
O=C1C2C3C=CC(C4CC34)C2C(=O)N1Cc1ccccc1 (centres undefined),-16,0,0,0.9*,0,i,91,0,94,0
COc1ccc(C(=O)Nc2ccc(-c3n[nH]c(=S)o3)cc2)cc1,-13,-1,0,0,-2,i,·,·,·,·
COc1ccc2[nH]cc(CCNS(=O)(=O)c3ccc(F)cc3)c2c1,5,22,6,0,-3,i,·,·,·,·
COc1ccc(-c2nnc3n2CCCCC3)cc1OC,16,·,3,0,2,i,·,·,·,·
Cc1ccc(S(=O)(=O)N2CCC(C(=O)N[C@@H](C)C(=O)Nc3ccc(F)cc3)CC2)cc1,6,0,12,0.8*,-1,i,112,0,119,0
Cc1ccc(C)c(N2CCN(C(=O)C3CCCN(c4ncnc5c4nc4n5CCCCC4)C3)CC2)c1 (centres undefined),-4,0,3,2.5*,14,i,79,0,+,0
Cc1ccc2oc(-c3ccc(NC(=O)c4ccncc4)cc3O)nc2c1,-1,0,0,0,-3,i,·,·,·,·
CC(=O)Oc1cccc(/C=c2\sc3nc(-c4ccco4)nn3c2=O)c1,3,-5,5,0,3,·,79,0,89,0
C[C@@]12C(=O)Nc3cc(F)c(F)cc3C(=O)N1[C@H]1c3cc(Cl)ccc3OC[C@@H]1[C@@H]2c1ccccc1,17,0,1,0,2,·,113,0,114,0
CC(=O)NNC(=O)c1cc2c3ccccc3n(C)c2s1,9,20,6,0,1,i,·,·,·,·
COc1ccc(CNC(=O)CCC(=O)Nc2ccc(Cl)cc2)cc1,-1,-25,0,0,-13,i,·,·,·,·
c1cc2c(cc1C1CCCCC1)c1c3n2CCCNC3CCC1 (centres undefined),-1,-17,0,95*,0,i,100,0,99,0
CCCCN1C(=O)C(=O)N(c2ccccc2)C1=S,-3,-8,2,6.5*,-2,i,107,0,92,0
Cc1c(NC(=O)Nc2ccc(F)cc2F)c(=O)n(-c2ccccc2)n1C,19,-6,6,0,-2,i,·,·,·,·
CCOC(=O)CC(=O)Nc1ccc(C(=O)OCC)cc1,-11,-7,0,0,-8,i,·,·,·,·
CS(=O)(=O)c1nc(-c2ccccc2)cc(-c2ccccc2)c1C#N,-3,17,1,0,2,i,·,·,·,·
CC(/C=C1\SC(=S)N(NC(=O)c2ccncc2)C1=O)=C\c1ccccc1,-1,24,1,0,0,i,88,0,87,0
Cc1c(C(=O)Nc2ccccc2)cn2c(nc3ccccc32)c1C#N,-2,-5,0,0,0,i,·,·,·,·
CCCCCCCCCCC[N+](C)(C)CC/C=C1/c2ccccc2Sc2ccc(Cl)cc21,-5,1,0,1.8*,32*,+,146,1,260*,0
CCCCNC(=O)C(Cc1ccccc1)NS(=O)(=O)c1ccc2c(c1)c(=O)n(C)c(=O)n2C (centres undefined),-2,21,11,1.8*,1,·,100,0,87,0
SMILES,Rtt109 Vps75,ALR H2O2 inh,GRK2 aptamer HTS,Efflux pump mplx,HDAC3 inhib,Rce1 inh,Yeast cmpd fluor,CaMdr1 efflux inh,CaCdr2 efflux inh,Cdr1 pump inh
CCSc1cc(N2CCOCC2)nc(-c2ccccc2)n1,4,-4,0,0,3,i,103,0,97,0
Cc1ccc2c(c1)CCCN2C(=O)C1CCCO1 (centres undefined),4,-1,1,14*,-6,i,103,0,100,0
COCCCNCCCOc1ccc(Cl)cc1Br,8,-7,0,0,-9,i,·,·,·,·
COc1ccc(N(CC(=O)Nc2cccc([N+](=O)[O-])c2C)S(C)(=O)=O)cc1OC,1,-8,1,8.9*,0,i,98,0,103,0
CC(C)(C)NC(=O)C(=O)NNC(=O)COc1ccccc1,-10,-8,4,28*,-4,i,100,0,106,0
CC[N+](C)(C)CC/C=C1/c2ccccc2Sc2ccc(Cl)cc21,·,-16,0,0,-3,i,100,0,102,0
COc1cccc(-c2sc3ccc(OC)cc3c2-c2ccc(OCCN(C)C)cc2)c1,10,-8,0,187*,21,·,108,1,228*,0
O=C(c1ccccc1)c1ccc(Oc2ccc([N+](=O)[O-])cc2[N+](=O)[O-])cc1,-5,·,·,·,·,·,·,·,·,·
C[C@@]12C(=O)Nc3ccccc3C(=O)N1[C@H]1c3cc(Cl)ccc3OC[C@@H]1[C@@H]2c1ccccc1,2,-3,4,0,4,·,98,0,96,0
NC1=NC[C@@H](Cc2ccc(O)cc2)N1CCc1cccc2ccccc12,5,37,0,0,6,i,94,0,91,0
CCOc1ccc(CNC(=O)Cn2nc(C)c3c(C)n(-c4ccc(C)cc4)nc3c2=O)cc1,-3,1,0,0,?,i,100,0,109,0
O=Cc1cccc(Oc2ccc([N+](=O)[O-])cc2[N+](=O)[O-])c1,0,-36,0,0.7*,0,i,100,0,101,0
O=[N+]([O-])c1ccccc1/C=C/C=N/Nc1nc(N2CCCCC2)nc(N2CCCCC2)n1,-7,-2,0,0,0,i,·,·,·,·
